# Data as given in ChEMBL document CHEMBL1157539, “Thousands of chemical starting points for antimalarial lead identification” (Nature, 2010).
# What was measured:
# Type in all cases: functional
# Plasmodium falciparum [1] = experiment: GSK_TCMDC: Inhibition of Plasmodium falciparum 3D7 in whole red blood cells, using parasite LDH activity as an index of growth. Test compounds present at 2uM
# Plasmodium falciparum [2] = experiment: GSK_TCMDC: Inhibition of Plasmodium falciparum Dd2 in whole red blood cells, using parasite LDH activity as an index of growth. Test compounds present at 2uM
# HepG2 = experiment: GSK_TCMDC: Percent inhibition of human HepG2 cell line. Test compounds present at 10uM.
SMILES,Inhibition (Plasmodium falciparum [1]) [%],Inhibition (Plasmodium falciparum [2]) [%],Inhibition (HepG2) [%]
CCOC(=O)C1=C(C)NC2=C(C(=O)C(C(=O)OC)C(C)C2)C1c1cc(Br)c(OCC)c(OC)c1 (stereo not given),100,99,8
CN1CCN(c2cc(NC(=O)Nc3cccc(Cl)c3Cl)ccc2Cl)CC1.Cl,100,21,2
O=C(NC1CC1)c1cnc(N2CCCC(c3ccccc3)C2)c(Cl)c1.O=C(O)C(F)(F)F (stereo not given),95,94,6
CN(C)CCN(C)Cc1ccc(-c2ccc3c(Nc4ccc(F)cc4Cl)ccnc3c2)o1,100,100,31
CNc1ccc(CNCc2cccc(-c3ccc(-c4nc5cccc(C)c5[nH]4)s3)c2)cc1.O=C(O)C(F)(F)F,100,88,23
CCc1ccc(-c2nc3cc(NC(=O)c4ccc([N+](=O)[O-])o4)ccc3o2)cc1,97,80,4
Cc1ccc(CN2CCCN(Cc3cccc(NC(=O)c4ccc(-c5ccccc5)cc4)c3)CC2)cc1C.O=C(O)C(F)(F)F,84,19,43
COc1ccc(-c2csc(NC(=O)CCC(=O)O)n2)cc1OC,94,0,63
Br.CC1(C)NC(N)=NC(=N)N1OCCc1ccccc1,96,95,70
CCCCCN1CCC(NS(=O)(=O)c2cccc(C(=O)Nc3cccc(C(F)(F)F)c3)c2)C1.O=C(O)C(F)(F)F (stereo not given),86,17,25
Cc1nnsc1C(=O)Nc1ccc(-c2ccc(-c3nc4cccc(C)c4[nH]3)s2)cc1,100,61,63
COc1ccc2nccc([C@@H](O)CN3CCC(NCCOc4ccccc4C#N)CC3)c2c1.O=C(O)C(=O)O,100,99,10
CCN1CCCC(Nc2ccnc3cc4ccccc4cc23)C1 (stereo not given),100,100,38
CCn1ccc2c(N3CCCC3=O)cc(C(=O)N[C@@H](Cc3ccccc3)[C@H](O)CNCc3cccc(OC)c3)cc21,94,92,4
Fc1ccc2[nH]c(-c3cccc(-c4cccc(CNCc5cnn(-c6ccccc6)n5)c4)c3)nc2c1.O=C(O)C(F)(F)F,91,57,18
O=C(NC1CCCCC1)c1csc(C2CCCN(C(=O)c3ccc(O)c(-c4cccc(C(F)(F)F)c4)c3)C2)n1 (stereo not given),96,85,8
CCCC(C)Nc1nc(C)cc(N[C@@H](Cc2ccccc2)C(=O)NCc2cccc(F)c2)n1.O=C(O)C(F)(F)F (stereo not given in full),100,75,9
COc1cccc(CN2CCCN(Cc3cccc(NC(=O)c4ccc(-c5ccccc5)cc4)c3)CC2)c1.O=C(O)C(F)(F)F,86,8,35
Cc1cccc(NC(=O)c2cnc(N3CCN(c4ccncc4)CC3)c(Cl)c2)c1.O=C(O)C(F)(F)F,100,54,36
Clc1ccc(-c2nc3cc(-c4ccc5nc(-c6ccc(Cl)cc6)[nH]c5c4)ccc3[nH]2)cc1,100,99,59

SMILES,Inhibition (Plasmodium falciparum [1]) [%],Inhibition (Plasmodium falciparum [2]) [%],Inhibition (HepG2) [%]
COc1ccc2nccc([C@@H](O)CN3CCC(NCc4cnc5c(c4)NC(=O)CS5)C(F)C3)c2c1.Cl (stereo not given in full),90,90,0
COc1ccccc1/C=C/C(=O)N(C)C1CCN(CCCCCNC(=O)/C=C/c2ccc(Cl)c(Cl)c2)C1 (stereo not given),94,14,10
Br.CCC1N=C(N)N=C(N)N1OCCCOc1c(Cl)cc(Cl)cc1Cl (stereo not given),95,96,67
CN(C(=O)c1nn(-c2ccccn2)c2nccc(-c3cccs3)c12)C1CCCCC1,87,1,4
CC(C)Cc1nc(N)nc(N)c1-c1ccc(Cl)cc1,96,3,5
Cc1ccc(NC(=O)c2ccc(CN3CCCN(CCC(C)C)CC3)cc2)cc1C.O=C(O)C(F)(F)F,92,17,25
Cc1ccc(C)c(NC(=O)NC2CCN(c3ccnc(Nc4ccc(F)cc4)n3)C2)c1 (stereo not given),100,74,0
COc1ccc2nccc([C@@H](O)CN3CCC(NCc4ccc(OC)c(NC(C)=O)c4)CC3)c2c1,90,0,0
CCc1cn2c3c(cc(C(=O)N[C@@H](Cc4ccccc4)[C@H](O)CNCc4ccccc4)cc13)N(C)S(=O)(=O)CC2.O=CO,98,99,3
N#Cc1ccc(-c2ccc(C(=O)NCCCCN3CCC(c4nc5ccccc5[nH]4)CC3)cc2)cc1,92,13,43
Cc1cccc2nc(-c3ccc(-c4ccc(CNCc5cccc(N)c5)cc4)cc3)[nH]c12.O=C(O)C(F)(F)F,100,84,12
c1ccc(-c2cccc(-c3ccccn3)n2)nc1 [TERPYRIDINE],98,99,45
O=C1Nc2ccc3ncccc3c2/C1=C/Nc1ccc(Cn2ccnc2)cc1,100,85,33
CCCc1ccc(S(=O)(=O)NC2CCN(c3ccnc(Nc4ccc(OC)cc4)n3)C2)cc1 (stereo not given),89,45,42
O=C(/C=C/c1ccc(Cl)c(Cl)c1)NCCCCCN1CC[C@H](NC(=O)/C=C/c2ccccc2)C1,93,1,10
Br.CCCc1cc(C)ccc1OCCCON1C(N)=NC(N)=NC1(C)C,97,97,64
O=c1cc(NCCC2CC=CCN2Cc2ccc(Cl)c(Cl)c2)[nH]c2ccccc12 (stereo not given),94,77,7
O=C(O)C(F)(F)F.c1cc(CN2CCN(c3ccncc3)CC2)cc(-c2ccc(-c3nc4ccccc4[nH]3)s2)c1,100,100,59
O=C(O)C(F)(F)F.c1cc(CNCC2CCCO2)cc(-c2cccc(-c3nc4ccccc4[nH]3)c2)c1 (stereo not given),100,7,15
CCOc1cc2ncnc(Nc3ccc(OCc4ccccc4Br)c(OC)c3)c2cc1OCC.Cl,100,82,1

SMILES,Inhibition (Plasmodium falciparum [1]) [%],Inhibition (Plasmodium falciparum [2]) [%],Inhibition (HepG2) [%]
COc1cc(NC(=O)N2CCc3ccc(OCCN4CCCCC4)cc32)cc(C(F)(F)F)c1.O=C(O)C(F)(F)F,100,93,9
COc1ccc2ncn(-c3ccc(C(N)=O)c(OCc4ccccc4C(F)(F)F)c3)c2c1,98,100,18
COc1ccccc1NC(=O)Nc1cccc(-c2ccc(-c3nc4cc(C(F)(F)F)ccc4[nH]3)cc2)c1,100,76,28
N=C(/N=C(/NCCCCCCN/C(=N\C(=N)Nc1ccc(Cl)cc1)N1CCCCC1)N1CCCCC1)Nc1ccc(Cl)cc1,100,98,0
COc1cc(F)c2ncc(F)c([C@@H](O)CN3CCC(NCc4cc5c(cn4)OCCO5)CC3)c2c1.Cl,100,88,1
O=C(/C=C/c1ccc(Cl)c(Cl)c1)NCCCN1CCC(c2c[nH]c3ccccc23)CC1,90,5,48
O=C(Nc1ccccc1)N1CCC(CN2CCOC(c3ccccc3)(c3ccccc3)C2)CC1,96,98,10
CCOc1ccc(C(=O)Nc2ccc(-c3nc4ccccc4[nH]3)cc2)cc1[N+](=O)[O-],100,70,22
CC(=O)Nc1nc(C(=O)Nc2ccc(-c3ccc(-c4nc5cc(F)ccc5[nH]4)cc3)cc2)cs1,100,33,17
COc1cc2nc(N3CCC(CNC(=O)c4ccc(-c5ccc(C(=O)N(C)C)cc5C)cc4)CC3)nc(N3CCN(C)CC3)c2cc1OC,88,84,26
COc1ccc(Cn2c(N3CCN(S(=O)(=O)c4ccc(OC)cc4)CC3)nc3c2c(=O)n(CC2CC2)c(=O)n3CC2CC2)cc1,92,39,0
CN1N=C2c3ccccc3CCC2C1c1ccc(C#N)cc1 (stereo not given),95,85,0
CCn1c(-c2nonc2N)nc2c(-c3cc4ccccc4s3)ncc(C(=O)N3CCC(N)C3)c21.O=C(O)C(F)(F)F (stereo not given),98,66,99
CN1CCCc2cc(NC(=O)C=Cc3ccc(-c4ccc(F)cc4F)o3)ccc2C1.O=C(O)C(F)(F)F,90,27,5
Nc1nc(Nc2cccc(Cl)c2)ncc1C(=O)NCc1ccncc1,98,29,3
COc1cc(C(=O)NC2CCN(Cc3ccccc3)CC2)ccc1-c1nc2cc(Cl)c(C)cc2[nH]1,99,97,0
N=C(N)Nc1nc(-c2ccc(NC(=O)Nc3cccc(-c4csc(NC(=N)N)n4)c3)cc2)cs1,94,80,0
Cl.N#Cc1ccc2c(c1)CCN(CCC1CCC(NC(=O)Nc3ccncc3)CC1)C2 (stereo not given),85,3,6
C/C(=C\C(=O)NC1CC1)c1ccccc1OCc1ccccc1,90,1,3
O=C(N[C@@H](CC1CCCCC1)C(=O)NC1CCCc2ccccc21)c1ccc(O)c(-c2cccc(C(F)(F)F)c2)c1 (stereo not given in full),100,99,0
